Source: PubChem BioAssay
Anesthetic bind – qHTS Assay for Identification of Novel General Anesthetics; 350,000 tested, 0.074% active; Ferritin light chain (Equus caballus), P02791; apoferritin/1-aminoanthracene competitive binding, fluorescence; Potency, µM (series often up to 77.5 µM), for the others: at the highest dose activity change, negative = displacement, most hits filed as inhibitors; further: potency means the concentration at half of the fitted maximal effect; nearly all actives have a fitted effect of over 20% in size
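In PBS, apoferritin at 10 uM is loaded with 1-AMA from a 50% saturated solution. After 10 min of compound exposure at ambient temperature, reduced 535 nm fluorescence indicates probe displacement.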
GALK inhibitor – qHTS Assay for Inhibitors of Human Galactokinase (GALK); Potency, µM (highest dose often 57.5 µM), without a hit: top-dose activity change, negative = inhibition, hits mostly inhibitors; P51570; Purified GALK, Kinase-Glo residual ATP luminescence; 270,000 tested, 0.007% active; further: potency means the concentration at half of the fitted maximal effect
Target sequence (P51570 whole entry, looked up): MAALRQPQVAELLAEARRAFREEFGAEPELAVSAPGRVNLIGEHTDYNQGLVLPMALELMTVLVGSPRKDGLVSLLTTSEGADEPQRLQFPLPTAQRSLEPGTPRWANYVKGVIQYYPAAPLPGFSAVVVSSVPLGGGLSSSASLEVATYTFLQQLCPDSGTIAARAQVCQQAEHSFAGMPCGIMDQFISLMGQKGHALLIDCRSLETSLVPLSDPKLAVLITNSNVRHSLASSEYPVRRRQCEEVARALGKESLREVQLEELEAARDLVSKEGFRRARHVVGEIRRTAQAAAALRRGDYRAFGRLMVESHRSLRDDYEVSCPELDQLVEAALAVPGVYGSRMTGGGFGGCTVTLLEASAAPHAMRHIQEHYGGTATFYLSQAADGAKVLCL
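Compounds were pin-transferred into ATP buffer (35 uM final), then GALK plus galactose (5 nM, 100 uM final) was added. After 1 h at room temperature, Kinase-Glo Plus was added and luminescence read after 10 min.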
Eya2 phos inh – qHTS Assay for Inhibitors of the Phosphatase Activity of Eya2. 330,000 tested, 0.006% active. Potency, µM (highest dose often 76.9 µM), inactives show top-dose activity, negative = inhibition, hits mostly inhibitors. Protein phosphatase EYA2 (Homo sapiens), O00167. recombinant Eya2, OMFP fluorescence dephosphorylation (OMFP is methylfluorescein phosphate); further: potency means the concentration at half of the fitted maximal effect
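Eya2 protein (added as 0.2 uM solution) was preincubated with compound for 10 min at ambient temperature in 50 mM HEPES pH 7.5, 50 mM NaCl, 5 uM MgCl2, 0.05% BSA, 1 mM DTT. OMFP (added at 50 uM) then reacted 10 min; fluorescence read at 485/525 nm.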
CtBP-E1A blk – qHTS Assay for Inhibitors of the CtBP/E1A Interaction | CtBP / adenovirus E1A interaction (AlphaScreen) | AlphaScreen GST-E1A/His-CtBP binding, 1536-well; active compounds read low | activity change, % (concentration not given with the values) | 340,000 tested, 0.49% active | AID 651724, 2012; in the data active means activity change below about -65%; inconclusive means mostly about -30% to -63%
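In 5 uL wells, 23 nL compound meets equimolar GST-E1A and His-CtBP (5X stock 125 nM each) for 2 h, 37 °C. Beads (5X, 50 ug/mL) then 1 h, 37 °C, dark.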
Six1-Eya2 inh – qHTS Assay for Inhibitors of the Six1/Eya2 Interaction; Homeobox protein SIX1 (Homo sapiens) + Protein phosphatase EYA2 (Homo sapiens), …; AlphaScreen GST-Six1/His-Eya2 binding, biochemical; active compounds read low; activity change, % (test concentration not listed); 360,000 tested, 0.56% active; in the data active means activity change below about -65%; inconclusive means mostly about -30% to -63%
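Six1/Eya2 binding was read as AlphaScreen signal after compounds were pinned into GST-Six1 plus His-tagged Eya2 (5X stock 250/500 nM) in pH 8.0 Tris/NaCl/TCEP buffer, beads added, then incubated 1 h, 37 C, dark.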
JMJD2E inh – qHTS Assay for Inhibitors of Human Jumonji Domain Containing 2E (JMJD2E); Lysine-specific demethylase 4E (Homo sapiens), B2RXH2; JMJD2E catalytic domain, FDH-coupled NADH fluorescence (FDH is formaldehyde dehydrogenase); Potency, µM (top dose mostly 57.1 µM), for the others: top-dose activity change, negative = inhibition, usual class: inhibitors; 230,000 tested, 1.6% active; AID 2147, 2009; active means well fitted inhibition curve with a large enough effect, not every such curve was filed as active; inconclusive means small, poorly fitted or top-dose-only effect, or another doubt; inactive means no such curve, though single readings can be large or run the other way;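 further: potency means the concentration at half of the fitted maximal effect; 0% = wells with enzyme and -100% = buffer wells without enzyme; nearly all actives have a fitted effect of over 50% in size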
Target sequence (B2RXH2 1-337 limits assumed): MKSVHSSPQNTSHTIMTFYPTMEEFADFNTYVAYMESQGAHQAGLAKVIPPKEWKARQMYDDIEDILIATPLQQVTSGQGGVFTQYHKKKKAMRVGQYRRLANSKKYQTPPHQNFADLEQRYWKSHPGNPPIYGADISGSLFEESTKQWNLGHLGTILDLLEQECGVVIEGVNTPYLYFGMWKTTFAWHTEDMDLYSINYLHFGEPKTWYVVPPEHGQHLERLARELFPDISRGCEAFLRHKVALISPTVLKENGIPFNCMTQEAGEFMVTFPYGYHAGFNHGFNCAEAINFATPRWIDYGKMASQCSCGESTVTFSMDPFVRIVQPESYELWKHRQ
Starred values were filed as active, the others as inactive; u = inconclusive; x = no result shown; ! = not confirmed by another sample; [ ] = another dose, or the depositor's remark. This excerpt belongs to a sample that is enriched for hits. Unless noted, the call rests on the fitted dose curve; in most records, active means well fitted curve in the direction sought with a large enough effect; inconclusive means small, poorly fitted or top-dose-only effect, or another doubt; inactive means no such curve, though single readings can be large; an effect the other way counts as inactive or inconclusive. Unless noted, on the % scale 0 is the no-effect control and ±100 the full control effect.

SMILES	Anesthetic bind	GALK inhibitor	Eya2 phos inh	CtBP-E1A blk	Six1-Eya2 inh	JMJD2E inh
C/C(=N\NC(=O)c1ccncc1)c1cc2ccccc2oc1=O	-0.2%	0.2%	0.7%	-4.6	-80.0*	14.1µM*
CC(N=Cc1cc([N+](=O)[O-])ccc1O)c1ccccc1 (stereo not given)	u	-0.6%	-4.9%	5.8	3.3	-11.8%
O=C(CCCC(=O)N/N=C\c1ccccn1)N/N=C\c1ccccn1	18.5%	1.0%	2.2%	-5.3	2.0	-4.8%
Cc1cc(C)n(CC(=O)N/N=C/c2cc([N+](=O)[O-])ccc2O)n1	-3.5%	-0.2%	7.7%	-91.1*	-88.0*	5.0%
CC(=O)O[C@H]1C(=O)[C@@]2(C)C([C@H](OC(=O)c3ccccc3)[C@]3(O)C[C@H](OC(=O)[C@H](O)[C@@H](NC(=O)c4ccccc4)c4ccccc4)C(C)=C1C3(C)C)[C@]1(OC(C)=O)CO[C@@H]1C[C@@H]2O (stereo not given in full)	-14.3%	x	1.4%	x	x	3.5%
O=C(O)c1cc(N(Cc2ccccc2O)Cc2cc(O)ccc2O)ccc1O	15.8%	x	x	x	x	x
COc1ccc(C(=O)CSc2nnc(CNc3nc(-c4ccccc4)cs3)n2C)cc1	u	0.9%	-2.9%	-69.9*	-70.9*	0.3%
S=C(NN=C(c1ccccc1)c1ccccn1)N(Cc1ccccn1)Cc1ccccn1	x	x	x	3.7	-94.0*	x
CC(=O)Oc1ccc2c(=O)c(Oc3ccccc3)coc2c1OC(C)=O	1.1%	0.9%	-2.9%	-6.0	-7.5	3.55µM*
COc1cccc(CNC(=O)Cn2c(=O)ccc3cc(S(=O)(=O)N4CCC(C)CC4)ccc32)c1	-5.1%	x	x	x	x	x
CCCNC(=O)Nc1nc(C(N)c2ccc(OC)cc2)cs1 (stereo not given)	x	x	x	u	-65.5*	x
COc1ccccc1NC(=O)CSc1nc2n[nH]c(C)c2c(=N)n1-c1ccccc1Cl	-14.4%	-3.0%	-2.5%	-68.6*	u	u
O=C(CCc1ccccc1)NCC(=O)N/N=C/c1ccc2c(c1)OCO2	u	3.9%	0.7%	x	5.8	-10.0%
CCCCC1=CC2=C(c3ccco3)C(=O)C(C)(OC(=O)c3ccc(OC)cc3)C(=O)C2=CN1Cc1ccc(OC)cc1 (stereo not given)	-1.3%	-1.2%	7.7%	x	x	-0.5%[11.4 µM]
Cn1c(SCC(=O)N/N=C/c2ccc([N+](=O)[O-])s2)nnc1-c1ccccc1	-8.0%	0.8%	-3.9%	-0.2	-11.8	4.2%
CC(C)C(=O)Nc1cccc(-c2nc3ccccc3c(=O)o2)c1	-5.5%	-0.1%	3.0%	-1.1	0.0	-17.3%
CC(=O)c1ccc(NC(=O)CN(C)S(=O)(=O)c2cccc3nsnc23)cc1	-1.2%	x	x	x	x	x
O=C(N/N=C/c1cc([N+](=O)[O-])ccc1O)Nc1ccccc1	-16.8%	-0.6%	10.1%	-2.9	-5.5	28.2µM*
CSCC[C@H](NC(=O)[C@H](CC(C)C)NC(=O)CNC(=O)[C@H](Cc1ccccc1)N(C)C(=O)[C@H](Cc1ccccc1)NC(=O)[C@H](CC(=O)O)NC(=O)[C@@H](N)CC(=O)O)C(N)=O	-9.1%	x	x	x	x	x
CC1OC(OCC2OC(Oc3c(-c4ccc(O)cc4)oc4cc(O)cc(O)c4c3=O)C(O)C(O)C2O)C(O)C(O)C1O (stereo not given)	-11.9%	-4.2%	-2.7%	2.7	-13.1	-0.2%
Cc1nnc(N/N=C/c2ccc(Br)cc2)n1N	-16.9%	3.3%	-0.5%	u	1.0	x
COC(=O)C1OC(=O)C2OC23[C@]2(C)C(O)CC4C(C)(C)C(OC(C)=O)CC(OC(C)=O)[C@@]4(C)C2CC[C@@]13C (stereo not given in full)	-3.3%	x	x	x	x	-2.2%
COc1ccc(C(=O)COC(=O)C2CC3CCCC(C2)C3=O)cc1Br (stereo not given)	x	x	-14.9%	7.4	-2.9	x
O=C1CC(c2ccco2)CC(O)=C1C=NCC1CCNCC1 (stereo not given)	-0.2%	0.6%	-4.5%	21.4	13.9	10µM*
Cc1nn(-c2ccccc2)c(C)c1/C=C/C(=O)OCC(=O)Nc1ccc(S(N)(=O)=O)cc1	x	x	-3.8%	-87.9*	-20.3	x
SMILES	Anesthetic bind	GALK inhibitor	Eya2 phos inh	CtBP-E1A blk	Six1-Eya2 inh	JMJD2E inh
Nn1c(SC/C=C/c2ccccc2)nnc1-c1cccnc1	-18.6%	-3.5%	-13.3%	-1.3	5.6	-8.1%
O=C(Nc1nc(-c2ccccn2)cs1)C1CCCC1	-11.7%	2.9%	7.6%	-7.5	u	-10.7%
COc1ccc(C(=O)NCC(c2cccnc2)N2CCc3ccccc3C2)cc1OC (stereo not given)	-20.7%	x	x	x	x	x
Cn1c2ccccc2c2cc(/C=N/NC(=O)c3cc(O)ccc3O)ccc21	-17.5%	-0.9%	7.7%	u	-68.7*	x
O=C(Nc1cccc(Cl)c1)OCCOCCOC(=O)Nc1cccc(Cl)c1	x	x	x	16.3	0.9	x
Cc1n[nH]c(=S)n(NC(=O)CC(=O)Nn2c(=S)[nH]nc(C)c2=O)c1=O	-3.6%	10.6%	10.7%	24.0	-87.3*	13.2%
COc1ccc(Cn2c(O)c(/C=N/NC(=O)c3cccnc3)c3ccccc3c2=O)cc1	-2.8%	5.0%	18.1%	-8.4	-7.5	28.2µM*
O=C(O)C1Nc2c(O)cc(Cl)c([N+](=O)[O-])c2C2C=CCC12 (stereo not given)	-21.4%	-5.2%	10.9%	x	u	7.94µM*
CCCC(=O)Nc1nc(C)c(-c2csc(Nc3cc(OC)ccc3OC)n2)s1	u	0.1%	-36.1%	-15.9	-17.8	u
Cc1cc(C(=O)N/N=C/c2cccc([N+](=O)[O-])c2O)n[nH]1	-11.5%	x	-0.7%	x	-91.2*	12.6µM*
O=C(c1ccc([N+](=O)[O-])cc1)N1CCOCC1	x	x	x	1.6	1.6	x
Cc1ccc(C)c(-c2ccc(=O)n(Cc3c(F)cccc3Cl)n2)c1	44.7µM*!	1.6%	-3.3%	-1.1	-6.6	x
COc1ccc(CCNCC(=O)N2C(C)CCCC2C)cc1OC (stereo not given)	-5.3%	1.0%	0.1%	-2.4	-6.6	31.6µM*
CCCN(CCC)CCNC(=O)c1cc2c(=O)oc3ccc(C)cc3c2s1	-6.5%	x	x	x	x	x
Cc1ccc(S(=O)(=O)Nc2cc(C(C(=O)OC(C)C)C(=O)C(F)(F)F)c(O)c3ccccc23)c(C)c1 (stereo not given)	u	-0.8%	-24.9%	-21.3	-77.4*	-8.3%
Cc1cc2c(=Cc3ccc(N(C)C)cc3)c3ccccc3n2[n+]1C	x	x	x	-66.2*	0.0	x
O=C(COC(=O)CC1CC2CCC1C2)NC(=O)NCc1ccco1 (stereo not given)	12.6µM*	0.0%	-30.4%	-3.7	-3.4	1.3%
CC(=O)c1ccc(OCc2cc(C(=O)N3CCCCCCC3)no2)cc1	5.01µM*	-3.2%	-18.2%	-0.1	12.2	x
